From PubChem BioAssay
PrP UTR inh: suppresses PrP 5' UTR mRNA reporter expression | inhibition, % (concentration not given with the values) | cell-based PrP 5' UTR mRNA reporter, plate reader | AID 488862 | 340,000 compounds, 0.35% hits; in the data active = inhibition above about 52%; note: 0 = median of the neutral control wells
PrPC TRFRET: reduces human prion protein on the cell surface | P04156 | cell surface PrPC, TR-FRET read-out | inhibition, % at 13.8 µM | 370,000 compounds, 0.43% hits; in the data active = inhibition above about 24%; note: 0% = median of the test wells and 100% = reference compound wells
3CLpro inhibitor: SARS-CoV 3CLpro protease inhibition. recombinant SARS-CoV 3CLpro, quenched FRET peptide cleavage. inhibition, % at 6 µM. 290,000 compounds, 0.14% hits; in the data active = inhibition above about 12%
BJeLR lethal: BJeLR cell viability loss. BJeLR (HRASV12) viability, CellTiter-Glo ATP luminescence, 48 h. inhibition, % (test concentration not listed). 300,000 compounds, 0.17% hits. AID 1554; in the data active = inhibition above about 50%; inconclusive = no clear call, values can overlap the other calls
Mtb hypoxia inh: Mtb hypoxia fluorescent reporter inhibition; 300,000 compounds, 0.1% hits; fluorescence inhibition, % (concentration not given with the values); AID 1159583; M. tuberculosis hypoxia-regulated fluorescent reporter, fluorescence; in the data active = fluorescence inhibition mostly above about 23%, no sharp cut-off; inactive = mostly below about 17%
RecA intein inh: blocks M. tuberculosis RecA intein splicing. cell-free RecA intein splicing, fluorescence. P9WHJ3. inhibition, % (test concentration not listed). 290,000 compounds, 0.75% hits; in the data active = inhibition above about 30%; inconclusive = no clear call, values can overlap the other calls;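 note: 0% = vehicle wells and 100% = reference inhibitor control wells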
Target sequence (P9WHJ3 whole entry, looked up): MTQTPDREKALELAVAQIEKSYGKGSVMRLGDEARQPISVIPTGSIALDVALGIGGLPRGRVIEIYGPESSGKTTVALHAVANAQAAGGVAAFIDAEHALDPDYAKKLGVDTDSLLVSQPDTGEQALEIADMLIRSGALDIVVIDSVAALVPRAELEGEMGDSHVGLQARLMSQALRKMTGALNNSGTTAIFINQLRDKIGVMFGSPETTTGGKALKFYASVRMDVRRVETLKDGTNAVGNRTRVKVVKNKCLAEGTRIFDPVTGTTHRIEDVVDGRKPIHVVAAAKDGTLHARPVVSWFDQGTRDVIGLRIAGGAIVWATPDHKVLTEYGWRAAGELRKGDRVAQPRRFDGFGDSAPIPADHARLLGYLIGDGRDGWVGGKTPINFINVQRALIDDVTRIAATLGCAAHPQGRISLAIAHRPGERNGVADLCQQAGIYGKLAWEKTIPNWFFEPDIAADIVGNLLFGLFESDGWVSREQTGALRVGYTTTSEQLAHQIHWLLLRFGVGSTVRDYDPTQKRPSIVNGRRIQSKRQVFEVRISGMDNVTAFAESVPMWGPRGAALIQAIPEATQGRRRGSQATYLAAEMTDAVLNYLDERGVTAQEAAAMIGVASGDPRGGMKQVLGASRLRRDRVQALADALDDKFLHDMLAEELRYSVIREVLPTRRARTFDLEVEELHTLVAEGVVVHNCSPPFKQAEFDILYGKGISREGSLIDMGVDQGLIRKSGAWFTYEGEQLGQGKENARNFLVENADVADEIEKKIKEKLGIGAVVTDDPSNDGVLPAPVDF
PrP 5UTR single: prion 5' UTR mRNA inhibition, cherry-pick retest. shares compounds with PrP UTR inh. cell-based prion protein 5' UTR reporter, plate reader. inhibition, % at 2.5 µM. 1,100 compounds, 48% hits. AID 504592; in the data active = inhibition above about 54%; inconclusive = no clear call, values can overlap the other calls
Numbers without * were called inactive; ? = inconclusive; . = not tested or not shown. Compounds with a hit are over-represented: about 1.4% of the library has one in this group of screens.

SMILES	PrP UTR inh	PrPC TRFRET	3CLpro inhibitor	BJeLR lethal	Mtb hypoxia inh	RecA intein inh	PrP 5UTR single
Cc1nn(Cc2ccccc2Cl)c2sc(C(=O)NC(C)(C)C)cc12	4	7	1	1	5	-3	.
COc1ccc(NC(=O)NC(CCSC)C(=O)O)cc1Cl (stereo not given)	.	.	.	.	0	.	.
COCCN1C(=O)NC(CCc2ccccc2)C(C(=O)OC)C1C (stereo not given)	.	.	.	.	-7	.	.
CC(=O)NN1C(=O)c2ccccc2NC1c1ccc([N+](=O)[O-])o1 (stereo not given)	61*	-16	1	-2	0	-4	4
O=C(NNC(=O)c1cccs1)c1ccco1	64*	-3	5	11	-4	1	88*
O=C(COC(=O)c1ccc2c(c1Cl)C(=O)c1ccccc1C2=O)NC1CCCCC1	-9	1	1	-5	-14	22	.
O=C(NN=Cc1ccc(OCC(=O)N2CCOCC2)cc1)c1ccccc1Cl	.	.	.	.	-10	.	.
CCN(c1ccc(OC)cc1)S(=O)(=O)c1nnc(NC(=O)COc2ccc(F)cc2)s1	-34	3	3	4	9	0	.
c1ccc(-c2noc(-c3ccc4c(c3)OCO4)n2)nc1	86*	4	-1	92*	1	-2	85*
CCOC1OC(C(=O)N2CCOCC2)=CC(c2coc3ccccc3c2=O)C1CCCO (stereo not given)	.	.	.	.	0	.	.
O=C(Nc1cccc(S(=O)(=O)N2CCOCC2)c1)c1cnn2c(C(F)F)cc(-c3ccccc3)nc12	80*	7	0	-7	8	1	18
O=C(O)Cc1sc(Nc2ccccc2)nc1-c1ccc(Cl)cc1	57*	-7	0	9	-10	-1	-1
O=C(NN=Cc1cccc2ccccc12)C(=O)N1CCCC1	.	.	.	.	-2	.	.
O=C(NCc1nc2ccccc2[nH]1)c1ccc([N+](=O)[O-])cc1	74*	-33	4	1	5	5	-26
Cc1ccc(C(=O)Nc2nc3ccccc3[nH]2)cc1	61*	-3	-2	25	-2	.	65*
Cc1ccc2nc(-c3ccccc3)cn2c1	87*	3	-3	36	8	2	85*
O=C(O)c1ccc(N/N=C/c2ccc3nccnc3c2)cc1	84*	-33	-1	24	.	2	85*
Cc1ccc(-c2cc(=O)c3cc(F)ccc3[nH]2)cc1	-41	4	-3	3	17	-1	.
N=c1ccn2c(n1)OC1C(CO)C(O)OC12 (stereo not given)	.	.	.	.	0	.	.
COC1=C(C)C(=O)C2=C(C1=O)C1C3CC4=C(C(=O)C(OC)=C(C)C4=O)C(CNC(=O)C(C)=O)N3C(C#N)C(C2)N1C (stereo not given)	94*	1	.	.	.	.	97*
CN(C(=O)COC(=O)c1ccc(Cl)nc1)C1CCS(=O)(=O)C1 (stereo not given)	68*	-2	-2	8	-8	-4	-20
Cc1ccc2c(c1)C(=O)c1c(C(=O)O)cccc1-2	78*	-11	5	-2	8	-4	-4
Cc1ccc(C(=O)NCCN2C3=NCC(C(C)C)N3CC2Cc2ccc(O)cc2)cc1Br (stereo not given)	.	.	.	.	1	.	.
Cc1cnc(NC(=O)CCNC(=O)c2ccccc2Cl)s1	-12	-1	2	4	-6	0	.
O=C(c1ccc(CS(=O)(=O)c2ccc(Br)cc2)o1)N1CCOCC1	-17	-3	0	1	.	0	.
SMILES	PrP UTR inh	PrPC TRFRET	3CLpro inhibitor	BJeLR lethal	Mtb hypoxia inh	RecA intein inh	PrP 5UTR single
O=C(C=Cc1c(Cl)nc2ccccn12)N1CCN(c2ccccc2F)CC1	.	.	.	.	2	.	.
COc1ccc(S(=O)(=O)Cc2ccc(C(=O)N3CCOCC3)o2)cc1	71*	-4	-2	-2	.	.	-1
Nc1ccc(-c2ncc(-c3ccccc3)o2)cc1	76*	10	-2	-1	13	2	64*
O=C1c2ccccc2S(=O)(=O)N1Cc1nc2ccccc2s1	70*	1	1	4	8	-2	?
C[C@@H]1O[C@@H](O[C@H]2C[C@@H](O)[C@]3(CO)[C@H]4[C@H](O)C[C@]5(C)[C@@H](C6COC(=O)C6)CC[C@]5(O)[C@@H]4CC[C@]3(O)C2)[C@H](O)[C@H](O)[C@H]1O (stereo not given in full)	59*	4	-1	71*	.	-1	70*
CCCCNC(=O)C1c2cc(OC)c(OC)cc2C(=O)N(C)C1c1cccs1 (stereo not given)	81*	2	3	-8	4	2	-15
CC1CN(C(C)CO)C(=O)c2cc(NC(=O)Nc3ccc4c(c3)OCO4)ccc2OC1CN(C)S(=O)(=O)c1cccs1 (stereo not given)	.	.	.	.	7	.	.
CN(C)C=Nc1c(C#N)cnn1-c1nc2ccccc2s1	.	.	.	.	14	.	.
CCOC(=O)c1cccc(NC(=O)Nc2ccc(OCC)cc2)c1	-8	10	-1	4	4	-2	.
CCN1C/C(=C/c2cccc([N+](=O)[O-])c2)C(=O)/C(=C/c2cccc([N+](=O)[O-])c2)C1	66*	-13	1	.	19	.	61*
COc1ccc(NC(=O)CSc2nc(C(C)C)nc3c2c(=O)n(C)c(=O)n3C)c(OC)c1	4	0	0	9	5	0	.
COC(=O)C1CCC(=O)N1C(c1ccc(OC)cc1)c1cc(OC)c(OC)c(OC)c1 (stereo not given)	56*	8	.	.	.	.	89*
NC(=O)CC(NC(=O)Cc1cccc2ccccc12)c1ccc(NCc2ccc(F)cc2)c([N+](=O)[O-])c1 (stereo not given)	75*	-8	.	2	.	2	-27
CCC(=O)N1CCc2cc(S(=O)(=O)N(C)c3ccc(OC)cc3OC)ccc21	-7	5	7	6	-9	1	.
COc1ccc(-c2nc3ccc(C)cn3c2Cc2cccc(F)c2)cc1OC	.	-9	.	.	.	.	.
C/C(=C\c1ccc(N)cc1)c1nc2ccccc2[nH]1	-74	5	2	4	8	-1	.
COc1ccc(CC2NCCC3(O)CCCCC23)cc1 (stereo not given)	-12	1	-3	-4	2	4	.
COc1ccc(CCNC(=O)Cn2cnc3sc(C)c(-c4ccc(F)cc4)c3c2=O)cc1OC	73*	1	3	5	8	.	?
Cc1n[nH]c(=S)c2nn(-c3ccccc3)c(C)c12	.	.	-1	-5	0	0	.
Cc1ccc(C)c(NC(=O)c2cc3ccccc3o2)c1	-50	7	0	8	17	2	.
CCN1/C(=C\C=C\C2=[N+](CC)c3ccccc3C2(C)C)C(C)(C)c2ccccc21	63*	.	-11	88*	-82	23	67*
COC(=O)c1ccc(Oc2nc3c(c(=O)n(C)c(=O)n3C)n2CCC(C)C)cc1	-3	8	0	-14	.	4	.
CCc1ccc(NC(=O)c2ccc(OC)c([N+](=O)[O-])c2)cc1	-17	-16	4	-3	10	-1	.
CC(C)C(C(=O)NCc1ccco1)N(CC1CCCO1)C(=O)CNS(=O)(=O)c1ccccc1 (stereo not given)	68*	8	5	2	14	-3	-9
CC(=O)N(/N=C1\Sc2ccccc2C1=O)c1ccc(C)cc1C	58*	8	2	-12	.	2	56*
